Measured values taken from PMC4552634, “A New Set of Chemical Starting Points with Plasmodium falciparum Transmission-Blocking Potential for Antimalarial Drug Discovery” (PLoS ONE, 2015).
Among all 13,000 compounds or so, about 3,200 (25%) showed an effect of 50% or more. The list shows a part of the results.

test system: P. falciparum stage V gametocytes; parameters: BacTiter-Glo ATP luminescence viability of purified stage V gametocytes in 384-well plates, per cent inhibition versus DMSO; conditions: 48 h, 5 µM; inhibitor

SMILES	% Inhibition [%]
Nc1cc2c(C3CCN(CC4CCN(C(=O)/C=C/c5ccc(Cl)c(Cl)c5)CC4)CC3)c[nH]c2cn1 [TCMDC-140133]	101.5
Cc1[nH]c2ccccc2c1C1=CCN(CCCCCC23CCCc4cccc(c42)NC3=O)CC1 (stereo not drawn) [TCMDC-140463]	-65.61
O=C(NC1CCN(Cc2ccccc2)CC1)c1cc(-c2ccncc2)nc2ccc(Cl)cc12 [TCMDC-124995]	9.958
Cc1ccccc1Cn1c(CN2CCC(C(=O)NC3CC3)CC2)cc2ccccc21 [TCMDC-134259]	50.21
CC(=O)c1c(Cc2ccccc2Cl)c[nH]c1C [TCMDC-125433]	-14.2
COc1ccc2nc(C)cc(NN=Cc3ccncc3)c2c1 [TCMDC-142017]	88.79
COc1ccc(NC(=O)NC2CCN(CCCOc3ccnc4cc(Cl)ccc34)C2)cc1OC (stereo not drawn) [TCMDC-136148]	-28.4
COc1ccc2sc(CNCCCNc3cc(=O)c4ccccc4[nH]3)c(Cl)c2c1 [TCMDC-140334]	-8.727
COCCNCc1ccc(-c2ccc3c(Nc4ccc(Cl)cc4F)ccnc3c2)o1 [TCMDC-138390]	17.71
CC(CCON1C(N)=NC(N)=NC1(C)C)c1ccc(Cl)cc1 (stereo not drawn) [TCMDC-131721]	15.12
CC(C)OC(=O)c1ccc(NC(=O)N[C@@H](Cc2ccc(O)cc2)C(=O)NC2CCC(CCN3C4CCC3c3ccccc34)CC2)cc1 (stereo partly drawn) [TCMDC-136163]	13.63
CCOC(=O)C(CO)NC(=O)c1ccc([N+](=O)[O-])o1 (stereo not drawn) [TCMDC-131608]	22.85
CCN(CC)CCN(Cc1ccc(-c2ccc(C(F)(F)F)cc2)cc1)C(=O)Cn1c(CCc2ccc(F)c(F)c2F)nc(=O)c2ccccc21 [TCMDC-140952]	68.69
Cc1cnc2ccc(NS(=O)(=O)c3sc4ccc(Cl)cc4c3C)cc2c1N1CCNCC1 [TCMDC-139547]	29.85
COc1ccc2nccc([C@@H](O)CN3CCC(NCCNc4cccc(F)c4)CC3)c2c1 [TCMDC-140716]	-36.18
